Source: PubChem BioAssay (Tox21)
Inconclusive results are not listed. Active and inactive are the calls of the source. Unless noted, the call rests on the fitted dose curve.

Assays:
[1] = Nuclear factor erythroid 2-related factor 2/antioxidant responsive element (Nrf2/ARE) small molecule agonists: qHTS cell viability counter screen in human keratinocytes (AID 1919968; active means well fitted curve in the direction sought with a large enough effect in the repeat runs; an effect the other way counts as inactive or inconclusive; further: nearly all actives have a fitted effect of over 55% in size; further: potency means the concentration at half of the fitted maximal effect)
How it was run: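 Stably transfected HaCaT (KeratinoSens), 1,500/well. Test agents in DMSO were applied for 23 h, 37 C/5% CO2. CellTiter-Fluor was incubated 1 h before the fluorescence read.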

[2] = Nuclear factor erythroid 2-related factor 2/antioxidant responsive element (Nrf2/ARE) small molecule agonists: luciferase reporter gene qHTS assay in human keratinocytes (AID 1919969); further: nearly all actives have a fitted effect of over 35% in size; further: potency means the concentration at half of the fitted maximal effect
[3] = target: Gonadotropin-releasing hormone receptor (Homo sapiens) (UniProt P30968); test: Human gonadotropin-releasing hormone receptor (GnRHR) small molecule agonists, calcium flux assay in GnRHR-HEK293 cells (AID 1920063); further: nearly all actives have a fitted effect of over 35% in size
Chain of Gonadotropin-releasing hormone receptor (Homo sapiens) (P30968 whole entry, looked up): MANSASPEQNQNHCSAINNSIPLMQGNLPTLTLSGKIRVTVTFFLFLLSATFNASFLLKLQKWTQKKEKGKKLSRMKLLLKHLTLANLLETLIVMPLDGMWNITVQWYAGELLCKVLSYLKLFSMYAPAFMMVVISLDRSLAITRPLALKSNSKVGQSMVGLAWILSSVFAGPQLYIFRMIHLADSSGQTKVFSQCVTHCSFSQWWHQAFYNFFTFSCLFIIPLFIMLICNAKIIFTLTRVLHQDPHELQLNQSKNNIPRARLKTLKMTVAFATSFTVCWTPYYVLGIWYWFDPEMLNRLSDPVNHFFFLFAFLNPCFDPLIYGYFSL
How it was run: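 Stable human GnRHR HEK293 line. 18 h plating, then calcium dye for 1 h at 37 C. Agonist-mode compound addition from DMSO stocks; fluorescence monitored 3 min.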

[4] = target: KiSS-1 receptor (Homo sapiens) (UniProt Q969F8); test: Human kisspeptin (KISS1R) small molecule agonists, calcium flux assay in KISS1R-HEK293 cells (AID 1920064; active means well fitted curve in the direction sought with a large enough effect in the repeat runs; an effect the other way counts as inactive or inconclusive)
Chain of KiSS-1 receptor (Homo sapiens) (Q969F8 whole entry, looked up): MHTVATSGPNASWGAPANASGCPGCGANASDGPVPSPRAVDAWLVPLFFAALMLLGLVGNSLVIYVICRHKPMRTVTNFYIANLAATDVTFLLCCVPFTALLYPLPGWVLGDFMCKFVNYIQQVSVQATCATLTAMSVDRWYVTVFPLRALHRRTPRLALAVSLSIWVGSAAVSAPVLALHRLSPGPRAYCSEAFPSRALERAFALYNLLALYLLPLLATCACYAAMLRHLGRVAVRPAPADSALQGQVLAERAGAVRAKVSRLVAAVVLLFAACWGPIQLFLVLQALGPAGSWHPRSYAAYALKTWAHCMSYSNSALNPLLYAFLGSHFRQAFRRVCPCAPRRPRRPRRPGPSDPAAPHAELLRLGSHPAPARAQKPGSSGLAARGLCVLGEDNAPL
How it was run: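 After overnight (18 h) culture at 37 C/5% CO2, human KISS1R-HEK293 cells received calcium dye for 1 h, then test compound; emission at 540 nm (excitation 480 nm) was tracked for 3 min.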

[5] = G protein-coupled receptor (GPCR) small molecule agonists, calcium flux assay: HEK293 wild type cell line counter screen (AID 1920065)
How it was run: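 Following 18 h incubation at 37 C/5% CO2, plates got calcium dye for 1 h; compounds, ATP or DMSO were then pinned in and fluorescence followed kinetically (480/540 nm).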

[6] = p53 small molecule agonists, cell-based qHTS assay with human liver microsomes (AID 1963577);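 further: p53 response element beta-lactamase reporter cells with liver microsomes plus NADPH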
How it was run: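 Steps: plate p53RE-bla cells, incubate 5 h at 37 C; add compound in DMSO; add microsomes (0.5 mg/mL final) and NADPH (0.5 mg/mL final); incubate 16 h at 37 C; add LiveBLAzer, 2 h RT; read fluorescence.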

[7] = p53 small molecule agonists, cell-based qHTS assay with rat liver microsomes (AID 1963578)
How it was run: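 Metabolic activation is supplied by rat liver microsomes with NADPH (each 0.5 mg/mL final). p53RE-bla cells incubate with compound 16 h at 37 C; reporter activity is measured by LiveBLAzer fluorescence.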

[8] = p53 small molecule agonists, cell-based qHTS assay with human liver microsomes: qHTS cell viability counter screen (AID 1963579); further: nearly all actives have a fitted effect of over 45% in size
How it was run: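 After the 460/530 nm beta-lactamase read, CellTiter-Glo was added to the same wells and luminescence measured after 30 min at room temperature, giving viability of p53RE-bla cells treated 16 h with compounds plus microsomes and NADPH.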

[9] = p53 small molecule agonists, cell-based qHTS assay: qHTS cell viability counter screen (AID 1963581); further: nearly all actives have a fitted effect of over 45% in size
How it was run: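 qHTS counter screen: 16 h compound exposure at 37 C of p53RE-bla HCT-116 cells (4,000 per well, seeded 5 h prior), cell viability by ATP luminescence.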

[10] = p53 small molecule agonists, cell-based qHTS assay (AID 1963582; active means well fitted activation curve with a large enough effect in the signal ratio in the repeat runs, not every such curve was filed as active; the % refers to the signal ratio)
How it was run: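 Measured: fluorescence from cleaved LiveBLAzer substrate. System: p53RE-bla cells, 16 h compound treatment at 37 C, 2 h substrate step at room temperature.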

[11] = target: 5-hydroxytryptamine receptor 2A (Homo sapiens) (UniProt P28223); test: 5-hydroxytryptamine receptor 2A (HTR2A) small molecule antagonists, cell-based qHTS assay (AID 1963586); further: nearly all actives have a fitted effect of over 45% in size
Chain of 5-hydroxytryptamine receptor 2A (Homo sapiens) (P28223 whole entry, looked up): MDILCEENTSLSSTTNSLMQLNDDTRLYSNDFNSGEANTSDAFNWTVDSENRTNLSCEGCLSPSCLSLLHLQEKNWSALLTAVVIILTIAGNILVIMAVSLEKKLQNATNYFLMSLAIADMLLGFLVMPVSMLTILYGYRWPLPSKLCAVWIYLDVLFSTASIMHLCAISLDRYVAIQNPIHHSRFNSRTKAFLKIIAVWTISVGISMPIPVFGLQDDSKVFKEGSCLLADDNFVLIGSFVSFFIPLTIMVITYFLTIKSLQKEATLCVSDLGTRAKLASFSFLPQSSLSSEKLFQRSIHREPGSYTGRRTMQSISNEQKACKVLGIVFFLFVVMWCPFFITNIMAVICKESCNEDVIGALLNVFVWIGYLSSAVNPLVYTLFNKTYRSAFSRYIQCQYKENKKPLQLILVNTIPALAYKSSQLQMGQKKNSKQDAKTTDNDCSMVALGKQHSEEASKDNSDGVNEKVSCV
How it was run: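 CHO cells stably expressing human HTR2A were plated for 18 h at 37 C, then loaded with calcium dye for 1 h. Compounds were preincubated 5 min at room temperature before DOI (4 nM solution) was added. Kinetic fluorescence was read for 3 min.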

[12] = target: 5-hydroxytryptamine receptor 2A (Homo sapiens) (UniProt P28223); test: 5-hydroxytryptamine receptor 2A (HTR2A) small molecule agonists, cell-based qHTS assay (AID 1963587); further: nearly all actives have a fitted effect of over 30% in size
How it was run: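 Kinetic calcium-flux fluorescence (2 min, 1 sec intervals) after compound addition in agonist mode. HTR2A-CHO cells were cultured 18 h, then dye-loaded 1 h at 37 C.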

[13] = target: Muscarinic acetylcholine receptor M1 (Homo sapiens) (UniProt P11229); test: Cholinergic receptor muscarinic 1 (CHRM1) small molecule antagonists, cell-based qHTS assay (AID 1963588); further: nearly all actives have a fitted effect of over 40% in size
Chain of Muscarinic acetylcholine receptor M1 (Homo sapiens) (P11229 whole entry, looked up): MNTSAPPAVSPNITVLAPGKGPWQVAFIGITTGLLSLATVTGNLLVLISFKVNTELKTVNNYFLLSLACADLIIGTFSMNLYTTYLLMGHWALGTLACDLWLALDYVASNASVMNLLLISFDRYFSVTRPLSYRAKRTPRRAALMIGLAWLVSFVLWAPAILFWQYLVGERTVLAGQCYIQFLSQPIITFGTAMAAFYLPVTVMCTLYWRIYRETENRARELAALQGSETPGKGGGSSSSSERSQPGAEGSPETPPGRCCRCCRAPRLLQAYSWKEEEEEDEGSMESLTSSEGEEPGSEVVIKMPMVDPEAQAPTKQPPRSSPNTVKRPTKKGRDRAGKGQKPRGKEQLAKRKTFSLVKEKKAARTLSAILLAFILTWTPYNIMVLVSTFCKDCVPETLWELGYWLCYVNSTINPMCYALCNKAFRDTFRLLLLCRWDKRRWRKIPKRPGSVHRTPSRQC
How it was run: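 Compounds were tested at 15 concentrations in three independent runs. Dye-loaded CHRM1-CHO cells were exposed 5 min at room temperature before stimulation by acetylcholine added at 50nM. Intracellular calcium was read kinetically on FDSS for 3 min.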

[14] = cAMP Responsive Elements (CRE) small molecule agonists, cell-based qHTS assay (AID 1963590)
How it was run: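 Test agents in DMSO were incubated 3 h at 37 C/5% CO2 with CRE-bla HEK 293T cells seeded 18 h earlier; LiveBLAzer B/G FRET substrate was added and read after 2 h at room temperature.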

[15] = cAMP Responsive Elements (CRE) small molecule antagonists, cell-based qHTS assay (AID 1963591; active means well fitted inhibition curve with a large enough effect in the signal ratio in the repeat runs, not every such curve was filed as active; the % refers to the signal ratio)
How it was run: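 Reporter line CRE-bla HEK 293T in dialyzed-FBS DMEM; cells preincubated 18 h, treated 3 h with compound plus NKH477 (0.25 uM final); LiveBLAzer FRET, 2 h RT.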

[16] = target: Beta-2 adrenergic receptor (Homo sapiens) (UniProt P07550); test: Adrenergic beta2 receptor (ADRB2) small molecule antagonists, cell-based qHTS assay (AID 1963592); further: series mostly up to about 92 µM; nearly all actives have a fitted effect of over 50% in size
Chain of Beta-2 adrenergic receptor (Homo sapiens) (P07550 whole entry, looked up): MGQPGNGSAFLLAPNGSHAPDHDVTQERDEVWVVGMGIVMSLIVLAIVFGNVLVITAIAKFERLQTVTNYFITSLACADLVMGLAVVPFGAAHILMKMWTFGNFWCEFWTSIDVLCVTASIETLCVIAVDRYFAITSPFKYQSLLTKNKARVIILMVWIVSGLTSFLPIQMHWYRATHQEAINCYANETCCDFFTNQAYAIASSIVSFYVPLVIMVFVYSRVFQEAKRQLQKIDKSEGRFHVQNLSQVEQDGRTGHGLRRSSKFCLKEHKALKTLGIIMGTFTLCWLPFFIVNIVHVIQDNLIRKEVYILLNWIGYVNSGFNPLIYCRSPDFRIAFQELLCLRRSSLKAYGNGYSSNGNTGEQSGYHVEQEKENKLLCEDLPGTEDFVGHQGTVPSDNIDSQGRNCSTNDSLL
How it was run: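 Assay format: CHO-ADRB2 cells, 18-20hr seeding at 37C/5% CO2, then compound plus 1nM isoproterenol agonist mix for 0.5hr RT. Homogeneous time-resolved fluorescence cAMP detection after 1hr, expressed as 665/615 nm ratio.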

[17] = target: Beta-2 adrenergic receptor (Homo sapiens) (UniProt P07550); test: Adrenergic beta2 receptor (ADRB2) small molecule agonists, cell-based qHTS assay (AID 1963593);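 further: CHO cells stably overexpressing human ADRB2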
How it was run: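 CHO cells stably over-expressing ADRB2 were plated overnight at 37C, then dosed with compounds plus a stimulation mix containing 100uM IBMX and 25uM Ro-20-1724 for 0.5hr at room temperature. cAMP was measured by HTRF competition, 1hr.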

[18] = target: D(2) dopamine receptor (Homo sapiens) (UniProt P14416); test: Dopamine D2 receptor (DRD2) small molecule agonists, cell-based qHTS assay (AID 1963594); further: nearly all actives have a fitted effect of over 35% in size
Chain of D(2) dopamine receptor (Homo sapiens) (P14416 whole entry, looked up): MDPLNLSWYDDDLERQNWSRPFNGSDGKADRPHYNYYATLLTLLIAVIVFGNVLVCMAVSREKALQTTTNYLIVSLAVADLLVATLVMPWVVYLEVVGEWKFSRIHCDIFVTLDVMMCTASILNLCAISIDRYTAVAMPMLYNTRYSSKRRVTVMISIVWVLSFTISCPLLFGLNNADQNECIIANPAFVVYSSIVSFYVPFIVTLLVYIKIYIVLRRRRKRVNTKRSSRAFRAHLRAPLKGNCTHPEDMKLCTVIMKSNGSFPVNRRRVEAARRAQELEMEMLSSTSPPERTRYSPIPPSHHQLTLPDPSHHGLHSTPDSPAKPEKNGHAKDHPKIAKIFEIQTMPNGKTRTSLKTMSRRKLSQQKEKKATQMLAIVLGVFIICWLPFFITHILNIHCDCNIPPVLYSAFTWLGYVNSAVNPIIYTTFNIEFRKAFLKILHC
How it was run: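 cAMP accumulation in DRD2-HEK293 cells measured by HTRF after 1 h detection; compounds added 10 min before NKH477 (200nM […]) forskolin-analogue stimulation, 30 min at room temperature, with Ro20-1724 present at 0.1 mM final.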

[19] = target: D(2) dopamine receptor (Homo sapiens) (UniProt P14416); test: Dopamine D2 receptor (DRD2) small molecule antagonists, cell-based qHTS assay (AID 1963595; active means well fitted inhibition curve with a large enough effect in the signal ratio in the repeat runs, with a control signal flat; the % refers to the signal ratio)
How it was run: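 DRD2-HEK293; 0.1 mM Ro20-1724; cpd 10 min RT; NKH477 200 nM + quinpirole 12 nM, 30 min RT; HTRF cAMP (cAMP-d2/anti-cAMP cryptate), 665/620 nm ratio after 1 h.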

[20] = target: Muscarinic acetylcholine receptor M1 (Homo sapiens) (UniProt P11229); test: Cholinergic receptor muscarinic 1 (CHRM1) small molecule agonists, cell-based qHTS assay (AID 1963589); further: nearly all actives have a fitted effect of over 35% in size
How it was run: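 Kinetic fluorescence (1 s intervals) of calcium-sensitive dye in human M1 CHO cells after compound addition; cells pre-incubated 18 h at 37 C/5% CO2 and dye-loaded 1 h.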
On the % scale 0 is the no-effect control and ±100 the full control effect.

[O]=[Bi]
inactive: activity change, negative = cytotoxicity [1] 4.16% [at 8.39 µM] | activity, positive = activation [2] 29.8% [at 8.39 µM] | activity change [3] 0.29% [at 5.22 µM, hits give high values] | activation [4] 0.437% [at 6.97 µM] | activation [5] 0.259% [at 5.23 µM] | activation [6] -14.4% [at 5.99 µM] | activation [7] 0.191% [at 5.99 µM] | activity change, negative = cytotoxicity [8] -5.49% [at 5.99 µM] | activity change, negative = cytotoxicity [9] 5.64% [at 5.99 µM] | activation [10] 6.59% [at 5.99 µM] | activity, negative = inhibition [11] 2.38% [at 5.62 µM] | activation [12] 0.438% [at 7.02 µM] | activity, negative = inhibition [13] 3.36% [at 5.58 µM] | activation [14] -0.129% [at 8.39 µM] | activity change, negative = inhibition [15] -10.4% [at 8.39 µM] | activity change, negative = inhibition [16] 6.45% [at 8.39 µM] | activation [17] 3.98% [at 8.39 µM] | activation [18] 0.151% [at 8.39 µM] | activity change, negative = inhibition [19] -14.1% [at 8.38 µM]

CCCCCCOC(=O)CCCCC(=O)OCCCCCC
inactive: Potency [1] | Potency [2] | Potency [3] | outcome [4] | outcome [5] | Potency [6] | Potency [7] | Potency [8] | Potency [9] | Potency [10] | Potency [11] | Potency [12] | Potency [13] | Potency [20] | Potency [14] | Potency [15] | Potency [16] | Potency [18] | Potency [19]

CCCCC/C=C/CC1CC(=O)OC1=O (stereo not drawn)
inactive: Potency [1] | Potency [2] | Potency [3] | outcome [4] | outcome [5] | Potency [6] | Potency [7] | Potency [8] | Potency [9] | Potency [10] | Potency [11] | Potency [12] | Potency [13] | Potency [20] | Potency [14] | Potency [15] | Potency [16] | Potency [18] | Potency [19]

CC(C)=NNC(N)=S
inactive: Potency [3] | outcome [4] | outcome [5] | Potency [6] | Potency [7] | Potency [8] | Potency [9] | Potency [10] | Potency [11] | Potency [12] | Potency [13] | Potency [20] | Potency [15] | Potency [16] | Potency [17] | Potency [18] | Potency [19]
active: Potency [1] 30.6 µM | Potency [2] 15.4 µM

c1cnc2c(n1)CCCC2
inactive: Potency [1] | Potency [2] | Potency [3] | outcome [4] | outcome [5] | Potency [6] | Potency [7] | Potency [8] | Potency [9] | Potency [10] | Potency [11] | Potency [12] | Potency [13] | Potency [20] | Potency [14] | Potency [15] | Potency [16] | Potency [18] | Potency [19]

OCCN(CCO)CCN(CCO)CCO
inactive: Potency [1] | Potency [2] | Potency [3] | outcome [4] | outcome [5] | Potency [6] | Potency [7] | Potency [8] | Potency [9] | Potency [10] | Potency [11] | Potency [12] | Potency [13] | Potency [20] | Potency [14] | Potency [15] | Potency [16] | Potency [19]
